Experimental data published in PubChem BioAssay AID1159580 (chemical genetic matrix, 2015).
The campaign covered roughly 5,500 compounds. About 2,000 (36%) were called active. Another 18% or so got no clear call; they are omitted. Rule as the data show it: active = normalized growth mostly below about 0.91 (no sharp cut-off); inconclusive = no clear call, values can overlap the other calls; inactive = mostly above about 0.92. Some of the results follow.

Test: chemical genetic growth profiling, strain panel (AID 1159580);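 also: tested at 20 µM; growth read once vehicle control cultures reached saturation at 30 °C; 1 = growth at the plate median or of vehicle wells; lower values mean less growth of the strain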
Details: growth OD

Measured: normalized growth

NC(=O)c1ccc[n+]([C@@H]2O[C@H](COP(=O)([O-])OP(=O)(O)OC[C@H]3O[C@@H](n4cnc5c(N)ncnc54)[C@H](OP(=O)(O)O)[C@@H]3O)[C@@H](O)[C@H]2O)c1
inactive: S. cerevisiae deletion strains, locus YAL013W, strain DEP1, hits give low values 1.02 | S. cerevisiae deletion strains, locus YBR021W, strain FUR4, hits give low values 1 | S. cerevisiae deletion strains, locus YBR229C, strain ROT2, hits give low values 1.03 | S. cerevisiae deletion strains, locus YCL029C, strain bik1, hits give low values 1 | S. cerevisiae deletion strains, locus YDL035C, strain GPR1, hits give low values 1.06 | S. cerevisiae deletion strains, locus YDL074C, strain BRE1, hits give low values 1.02 | S. cerevisiae deletion strains, locus YDL101C, strain DUN1, hits give low values 1.02 | S. cerevisiae deletion strains, locus YDL134C, strain PPH21, hits give low values 1.02 | S. cerevisiae deletion strains, locus YDL185W, strain tfp1, hits give low values 0.994 | S. cerevisiae deletion strains, locus YDL192W, strain arf1, hits give low values 1.01 | S. cerevisiae deletion strains, locus YDR101C, strain arx1, hits give low values 1.01 | S. cerevisiae deletion strains, locus YDR150W, strain NUM1, hits give low values 1.02 | S. cerevisiae deletion strains, locus YDR162C, strain NBP2, hits give low values 1.03 | S. cerevisiae deletion strains, locus YDR318W, strain mcm21, hits give low values 1.01 | S. cerevisiae deletion strains, locus YDR388W, hits give low values 0.985 | S. cerevisiae deletion strains, locus YDR502C, strain sam2, hits give low values 1.03 | S. cerevisiae deletion strains, locus YEL061C, strain CIN8, hits give low values 1.02 | S. cerevisiae deletion strains, locus YER110C, hits give low values 1 | S. cerevisiae deletion strains, locus YER155C, strain BEM2, hits give low values 1 | S. cerevisiae deletion strains, locus YER167W, strain BCK2, hits give low values 1.04 | S. cerevisiae deletion strains, locus YGL078C, strain dbp3, hits give low values 0.995 | S. cerevisiae deletion strains, locus YGL086W, strain mad1, hits give low values 1.04 | S. cerevisiae deletion strains, locus YGL248W, strain PDE1, hits give low values 1.02 | S. cerevisiae deletion strains, locus YGR078C, strain PAC10, hits give low values 1.04 | S. cerevisiae deletion strains, locus YGR135W, strain pre9, hits give low values 1.02 | S. cerevisiae deletion strains, locus YGR229C, strain SMI1, hits give low values 1.03 | S. cerevisiae deletion strains, locus YGR252W, strain gcn5, hits give low values 1.03 | S. cerevisiae deletion strains, locus YHR030C, strain SLT2, hits give low values 1.01 | S. cerevisiae deletion strains, locus YHR079C, strain IRE1 (second series), hits give low values 1.01 | S. cerevisiae deletion strains, locus YHR094C, strain hxt1, hits give low values 0.995 | S. cerevisiae deletion strains, locus YHR129C, strain ARP1, hits give low values 1.02 | S. cerevisiae deletion strains, locus YHR200W, strain rpn10, hits give low values 1 | S. cerevisiae deletion strains, locus YIL066C, strain RNR3, hits give low values 1.03 | S. cerevisiae deletion strains, locus YIL073C, strain SPO22, hits give low values 1.02 | S. cerevisiae deletion strains, locus YIL125W, strain kgd1, hits give low values 0.981 | S. cerevisiae deletion strains, locus YIR030C, strain dcg1, hits give low values 0.996 | S. cerevisiae deletion strains, locus YJL095W, strain BCK1, hits give low values 1.03 | S. cerevisiae deletion strains, locus YJL134W, strain LCB3, hits give low values 1.01 | S. cerevisiae deletion strains, locus YJL168C, strain set2, hits give low values 0.996 | S. cerevisiae deletion strains, locus YJL187C, strain SWE1 (second series), hits give low values 1.03 | S. cerevisiae deletion strains, locus YJR043C, strain POL32, hits give low values 1.03 | S. cerevisiae deletion strains, locus YJR075W, strain HOC1, hits give low values 1.05 | S. cerevisiae deletion strains, locus YKL009W, strain mrt4, hits give low values 1.02 | S. cerevisiae deletion strains, locus YKL068W, hits give low values 0.999 | S. cerevisiae deletion strains, locus YKL085W, strain MDH1 (second series), hits give low values 0.99 | S. cerevisiae deletion strains, locus YKL085W, strain MDH1, hits give low values 0.99 | S. cerevisiae deletion strains, locus YKL190W, strain CNB1, hits give low values 1.01 | S. cerevisiae deletion strains, locus YKR001C, strain vps1, hits give low values 0.996 | S. cerevisiae deletion strains, locus YLR039C, strain RIC1, hits give low values 1.04 | S. cerevisiae deletion strains, locus YLR058C, strain SHM2, hits give low values 1.02 | S. cerevisiae deletion strains, locus YLR102C, strain apc9, hits give low values 0.99 | S. cerevisiae deletion strains, locus YLR262C, strain YPT6, hits give low values 1.08 | S. cerevisiae deletion strains, locus YLR268W, strain sec22, hits give low values 0.949 | S. cerevisiae deletion strains, locus YLR330W, strain CHS5, hits give low values 1.01 | S. cerevisiae deletion strains, locus YLR342W, strain FKS1 (second series), hits give low values 1.04 | S. cerevisiae deletion strains, locus YLR371W, strain rom2, hits give low values 0.987 | S. cerevisiae deletion strains, locus YLR418C, strain cdc73, hits give low values 1.04 | S. cerevisiae deletion strains, locus YML016C, strain PPZ1, hits give low values 1.02 | S. cerevisiae deletion strains, locus YML032C, strain rad52, hits give low values 0.979 | S. cerevisiae deletion strains, locus YML124C, strain tub3, hits give low values 0.991 | S. cerevisiae deletion strains, locus YMR078C, strain ctf18, hits give low values 0.995 | S. cerevisiae deletion strains, locus YMR223W, strain ubp8, hits give low values 1.04 | S. cerevisiae deletion strains, locus YMR263W, strain SAP30, hits give low values 1.04 | S. cerevisiae deletion strains, locus YMR307W, strain GAS1, hits give low values 1.07 | S. cerevisiae deletion strains, locus YNL067W, strain RPL9B, hits give low values 1.04 | S. cerevisiae deletion strains, locus YNL128W, strain TEP1, hits give low values 1.05 | S. cerevisiae deletion strains, locus YNL153C, strain GIM3, hits give low values 1.02 | S. cerevisiae deletion strains, locus YNL233W, strain BNI4, hits give low values 1.03 | S. cerevisiae deletion strains, locus YNL250W, strain rad50, hits give low values 0.995 | S. cerevisiae deletion strains, locus YNL271C, strain bni1, hits give low values 0.993 | S. cerevisiae deletion strains, locus YNL298W, strain CLA4, hits give low values 0.989 | S. cerevisiae deletion strains, locus YNL307C, strain MCK1, hits give low values 1.01 | S. cerevisiae deletion strains, locus YNL322C, strain KRE1, hits give low values 1.01 | S. cerevisiae deletion strains, locus YNR052C, strain pop2, hits give low values 0.991 | S. cerevisiae deletion strains, locus YOL006C, strain TOP1, hits give low values 1.03 | S. cerevisiae deletion strains, locus YOL012C, strain htz1 0.919 | S. cerevisiae deletion strains, locus YOL147C, strain pex11, hits give low values 0.995 | S. cerevisiae deletion strains, locus YOR061W, strain CKA2, hits give low values 1.02 | S. cerevisiae deletion strains, locus YOR069W, strain VPS5, hits give low values 1.01 | S. cerevisiae deletion strains, locus YOR136W, strain idh2, hits give low values 1.01 | S. cerevisiae deletion strains, locus YOR144C, strain elg1, hits give low values 0.984 | S. cerevisiae deletion strains, locus YOR184W, strain ser1, hits give low values 1.02 | S. cerevisiae deletion strains, locus YOR316C, strain cot1, hits give low values 0.997 | S. cerevisiae deletion strains, locus YPL055C, strain LGE1, hits give low values 1.05 | S. cerevisiae deletion strains, locus YPL241C, strain CIN2, hits give low values 1.02 | S. cerevisiae deletion strains, locus YPR119W, strain clb2, hits give low values 0.986 | S. cerevisiae deletion strains, locus YPR141C, strain kar3, hits give low values 0.978 | S. cerevisiae deletion strains, locus YPR163C, strain tif3, hits give low values 0.997 | S. cerevisiae deletion strains, locus YPR167C, strain met16, hits give low values 0.99 | S. cerevisiae deletion strains, strain wtn01, hits give low values 1 | S. cerevisiae strains, strain wild type, hits give low values 1.03
